Measured values reported in the supplement of paper PMC6555819.

Assays:
Experiment in all cases: PBM binding z-score (relative to random genomic background probes); higher = stronger binding; sequences stand for … in GC…GCGATTGACAGCGTAGAATGAAGG
[1] = tested on: RARb homodimer (NR concentration 270 nM)
How it was run: (§1)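 Antibodies against each partner of ligand-free nuclear receptor dimers (one per run) detected binding on custom Agilent 4×180K protein-binding microarrays after 1 h incubation. The double-stranded probes had 34-nt variable regions carrying direct-repeat seeds, single-nucleotide variants, half-site ablations and random human genomic background sequences. Binding z-scores, from regression-normalized fluorescence, use the random background probes as reference.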

[2] = tested on: RARg:RXRa (NR concentration 270 nM, RXRa partner concentration 90 nM)
How it was run: as §1

[3] = tested on: RARg homodimer (NR concentration 270 nM)
How it was run: as §1

[4] = tested on: RXRa DBDmut IVT, anti-RXR (DBD mutation: RXRa K156A/R161A, NR concentration 90 nM)
How it was run: as §1

[5] = tested on: RXRa homodimer (NR concentration 180 nM)
How it was run: as §1

[6] = tested on: THRa:RXRa (NR concentration 90 nM, RXRa partner concentration 90 nM)
How it was run: as §1

[7] = tested on: THRa homodimer (NR concentration 90 nM)
How it was run: as §1

[8] = tested on: VDR homodimer (NR concentration 270 nM)
How it was run: as §1

Sequence: ATGTCTAGGTAAGACTCAGTTCAGTGAAGAACGC
- PBM binding z-score [1]: 0.578
- PBM binding z-score [2]: 0.0385
- PBM binding z-score [3]: 0.257
- PBM binding z-score [4]: 0.0481
- PBM binding z-score [5]: 0.0164
- PBM binding z-score [6]: 0.567
- PBM binding z-score [7]: 0.326
- PBM binding z-score [8]: 1.07

Sequence: TCATATAGGTAATACAGGTGAAAGTTGGCATCTA
- PBM binding z-score [1]: 0.923
- PBM binding z-score [2]: 1.02
- PBM binding z-score [3]: 0.788
- PBM binding z-score [4]: 1.86
- PBM binding z-score [5]: 1.69
- PBM binding z-score [6]: 1.19
- PBM binding z-score [7]: 0.467
- PBM binding z-score [8]: 0.572

Sequence: AGAATGAGGTTACCAAAAATCAGGGAAACGCTTG
- PBM binding z-score [1]: 0.769
- PBM binding z-score [2]: 1.84
- PBM binding z-score [3]: 1.53
- PBM binding z-score [4]: 1.07
- PBM binding z-score [5]: 2.47
- PBM binding z-score [6]: 2.57
- PBM binding z-score [7]: 1.03
- PBM binding z-score [8]: 0.541

Sequence: CGTCCAAGGTTAAAGGTCAGTGAAGAGATGACGG
- PBM binding z-score [1]: 4.52
- PBM binding z-score [2]: 6.38
- PBM binding z-score [3]: 5.4
- PBM binding z-score [4]: 2.09
- PBM binding z-score [5]: 8.31
- PBM binding z-score [6]: 3.84
- PBM binding z-score [7]: 0.929
- PBM binding z-score [8]: 1.46

Sequence: AGAATTAGGTTACCAAAGATCAGGGAAACGCTTG
- PBM binding z-score [1]: 0.444
- PBM binding z-score [2]: 0.812
- PBM binding z-score [3]: 0.884
- PBM binding z-score [4]: 0.172
- PBM binding z-score [5]: 0.88
- PBM binding z-score [6]: 1.12
- PBM binding z-score [7]: 0.308
- PBM binding z-score [8]: -0.053

Sequence: ATCGAAAGGTCGACGAGCTGAGTATACACCGTTT
- PBM binding z-score [1]: 2.38
- PBM binding z-score [2]: 3.86
- PBM binding z-score [3]: 3.6
- PBM binding z-score [4]: 1.09
- PBM binding z-score [5]: 4.01
- PBM binding z-score [6]: 1.58
- PBM binding z-score [7]: -0.705
- PBM binding z-score [8]: 0.176

Sequence: TCACCAAGGTGAAAGGTCGTTGATGCACGCCTTG
- PBM binding z-score [1]: 2.63
- PBM binding z-score [2]: 4.15
- PBM binding z-score [3]: 2
- PBM binding z-score [4]: 1.09
- PBM binding z-score [5]: 5.41
- PBM binding z-score [6]: 3.33
- PBM binding z-score [7]: 0.739
- PBM binding z-score [8]: 0.922

Sequence: CCGCGGAGGACAGAAGGTCAGAGCTGTCCGCTTT
- PBM binding z-score [1]: 3.51
- PBM binding z-score [2]: 3.69
- PBM binding z-score [3]: 3.56
- PBM binding z-score [4]: 0.479
- PBM binding z-score [5]: 2.27
- PBM binding z-score [6]: 2.17
- PBM binding z-score [7]: -0.127
- PBM binding z-score [8]: 0.1

Sequence: GCTGATAGGTCAACTGATGGTCAGCTAAAGCTCG
- PBM binding z-score [1]: 3.72
- PBM binding z-score [2]: 6.23
- PBM binding z-score [3]: 6.12
- PBM binding z-score [4]: 1.65
- PBM binding z-score [5]: 4.91
- PBM binding z-score [6]: 2.55
- PBM binding z-score [7]: -0.713
- PBM binding z-score [8]: -0.0716

Sequence: CCCAGCAGGCCAGGGTCACTCAAGCATTTCGCTT
- PBM binding z-score [1]: 2.82
- PBM binding z-score [2]: 3.02
- PBM binding z-score [3]: 2.79
- PBM binding z-score [4]: 0.022
- PBM binding z-score [5]: 3.26
- PBM binding z-score [6]: 2.81
- PBM binding z-score [7]: 1.3
- PBM binding z-score [8]: 1.55

Sequence: GGTACGAGGGCATTCGAGTTGATAGCATGGCGAT
- PBM binding z-score [1]: 0.849
- PBM binding z-score [2]: 1.06
- PBM binding z-score [3]: 1.61
- PBM binding z-score [4]: 3.01
- PBM binding z-score [5]: 0.971
- PBM binding z-score [6]: 3.28
- PBM binding z-score [7]: -0.337
- PBM binding z-score [8]: 3.68

Sequence: CCAGACAGGAGAGAAGGTAACTCAGCCTCGATTA
- PBM binding z-score [1]: 0.0999
- PBM binding z-score [2]: -0.0304
- PBM binding z-score [3]: 0.0804
- PBM binding z-score [4]: 0.0336
- PBM binding z-score [5]: 0.0715
- PBM binding z-score [6]: 0.145
- PBM binding z-score [7]: 0.357
- PBM binding z-score [8]: 0.0493

Sequence: CGTCAAAGTTCAAGGTAACGTGACAGAAAGCAGC
- PBM binding z-score [1]: 3.72
- PBM binding z-score [2]: 5.21
- PBM binding z-score [3]: 5.97
- PBM binding z-score [4]: 4.54
- PBM binding z-score [5]: 4.26
- PBM binding z-score [6]: 2.99
- PBM binding z-score [7]: 1.08
- PBM binding z-score [8]: 3.04

Sequence: AGTCAAAGTTGACTAGGTAACGTAAGATTCAGCT
- PBM binding z-score [1]: 0.0886
- PBM binding z-score [2]: 0.519
- PBM binding z-score [3]: 0.771
- PBM binding z-score [4]: 0.028
- PBM binding z-score [5]: 0.242
- PBM binding z-score [6]: 0.477
- PBM binding z-score [7]: -0.555
- PBM binding z-score [8]: -0.638

Sequence: CCTAGCAGGCCATTCTGGGTCACTCAAGGCTTGA
- PBM binding z-score [1]: 2.48
- PBM binding z-score [2]: 1.3
- PBM binding z-score [3]: 1.75
- PBM binding z-score [4]: 0.405
- PBM binding z-score [5]: 1.14
- PBM binding z-score [6]: 4.1
- PBM binding z-score [7]: 0.668
- PBM binding z-score [8]: 0.435

Sequence: CTCGAATGGTCGGTTGAGGTGAGTATACGGATAA
- PBM binding z-score [1]: 0.181
- PBM binding z-score [2]: -0.0812
- PBM binding z-score [3]: 0.168
- PBM binding z-score [4]: -0.376
- PBM binding z-score [5]: -0.171
- PBM binding z-score [6]: 2.85
- PBM binding z-score [7]: 1.49
- PBM binding z-score [8]: 0.136

Sequence: TCATATAGGTAATACAGGTGAAAGCCGGCATCTA
- PBM binding z-score [1]: 0.482
- PBM binding z-score [2]: 0.795
- PBM binding z-score [3]: 0.815
- PBM binding z-score [4]: 1.69
- PBM binding z-score [5]: 1.55
- PBM binding z-score [6]: 1.14
- PBM binding z-score [7]: 0.273
- PBM binding z-score [8]: 0.67

Sequence: CCGAGTAGGTTATGAGGCATTCAGGCAACGGTGA
- PBM binding z-score [1]: 0.133
- PBM binding z-score [2]: 0.306
- PBM binding z-score [3]: 0.215
- PBM binding z-score [4]: 0.178
- PBM binding z-score [5]: 0.451
- PBM binding z-score [6]: 0.303
- PBM binding z-score [7]: 0.0556
- PBM binding z-score [8]: 0.0236

Sequence: GCATGTAGGTAATACAAGGTGAAAGTCCGATTGT
- PBM binding z-score [1]: 0.748
- PBM binding z-score [2]: 0.359
- PBM binding z-score [3]: 0.236
- PBM binding z-score [4]: -0.332
- PBM binding z-score [5]: 0.495
- PBM binding z-score [6]: 3.96
- PBM binding z-score [7]: 0.81
- PBM binding z-score [8]: -0.301

Sequence: TCTTGTAGATCAATAGAGGGTAAGAAAGTGCGCT
- PBM binding z-score [1]: 0.255
- PBM binding z-score [2]: 0.119
- PBM binding z-score [3]: 0.175
- PBM binding z-score [4]: 1.1
- PBM binding z-score [5]: 0.491
- PBM binding z-score [6]: 0.828
- PBM binding z-score [7]: -0.673
- PBM binding z-score [8]: 0.445

Sequence: TCTTGTAGATCAAGCAGGTTTAGAAAGCCTGAGT
- PBM binding z-score [1]: -0.518
- PBM binding z-score [2]: -0.361
- PBM binding z-score [3]: -0.474
- PBM binding z-score [4]: 0.521
- PBM binding z-score [5]: -0.16
- PBM binding z-score [6]: -0.173
- PBM binding z-score [7]: -0.583
- PBM binding z-score [8]: 0.0833

Sequence: ATCCAAAGGTCGAAGGTGAGTATACCCACCCGAA
- PBM binding z-score [1]: 2.66
- PBM binding z-score [2]: 4.58
- PBM binding z-score [3]: 4.35
- PBM binding z-score [4]: 0.893
- PBM binding z-score [5]: 5.48
- PBM binding z-score [6]: 2.32
- PBM binding z-score [7]: -0.204
- PBM binding z-score [8]: 0.849

Sequence: CCTACTGGGCCATCAGGCCATTGATATCAACGTT
- PBM binding z-score [1]: 0.414
- PBM binding z-score [2]: -0.00329
- PBM binding z-score [3]: 0.297
- PBM binding z-score [4]: -0.604
- PBM binding z-score [5]: -0.42
- PBM binding z-score [6]: 0.561
- PBM binding z-score [7]: 0.656
- PBM binding z-score [8]: -0.112

Sequence: TGGATGAGGTTAAAGATCAGGGAACGTGGCGTCG
- PBM binding z-score [1]: 1.38
- PBM binding z-score [2]: 2.75
- PBM binding z-score [3]: 1.59
- PBM binding z-score [4]: 1.46
- PBM binding z-score [5]: 4.05
- PBM binding z-score [6]: 2.88
- PBM binding z-score [7]: 1.11
- PBM binding z-score [8]: 1.42

Sequence: ATCTCTAGGTAACCAAGCTCAGTGAATGCCGAAC
- PBM binding z-score [1]: -0.00643
- PBM binding z-score [2]: 0.122
- PBM binding z-score [3]: -0.0382
- PBM binding z-score [4]: -0.17
- PBM binding z-score [5]: -0.107
- PBM binding z-score [6]: 0.646
- PBM binding z-score [7]: 0.537
- PBM binding z-score [8]: 0.149

Sequence: GTTCGGAGGACAAGGTCAGAGCTTTGTCCGTAGA
- PBM binding z-score [1]: 2.99
- PBM binding z-score [2]: 2.91
- PBM binding z-score [3]: 3.51
- PBM binding z-score [4]: 0.7
- PBM binding z-score [5]: 1.91
- PBM binding z-score [6]: 3.06
- PBM binding z-score [7]: 1.52
- PBM binding z-score [8]: 0.65

Sequence: AGTCAAAGTTCAGGACGAGTTAACGTAAAGCACG
- PBM binding z-score [1]: 3.1
- PBM binding z-score [2]: 4.4
- PBM binding z-score [3]: 4.71
- PBM binding z-score [4]: 2.71
- PBM binding z-score [5]: 3.19
- PBM binding z-score [6]: 2.57
- PBM binding z-score [7]: 0.422
- PBM binding z-score [8]: 2.59

Sequence: CAAACTGGGTCAAGAGGTCAAAGTCCGCTTCCCG
- PBM binding z-score [1]: 5.73
- PBM binding z-score [2]: 7.97
- PBM binding z-score [3]: 7.04
- PBM binding z-score [4]: 2.51
- PBM binding z-score [5]: 8.44
- PBM binding z-score [6]: 4.14
- PBM binding z-score [7]: 2.13
- PBM binding z-score [8]: 4.76
